The values below come from PubChem BioAssay AID651636 (Sanford-Burnham Center for Chemical Genomics, 2012).

Molecules are shown by their SMILES. About 3,000 (0.83%) of roughly 360,000 compounds were called active. No stated cut-off is given here; in the data, active means inhibition above about 38%; inactive means the rest. What follows is part of a selection rich in actives, with near analogues and random picks from the rest.

In the test the target is G-protein coupled receptor 183 (Homo sapiens) (UniProt P32249). Kind of test: blockers of oxysterol-driven EBI2 arrestin signaling – cell-based, luminescence, 7a,25-OHC stimulation, uHTS, primary screen (AID 651636).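 Further: enzyme fragment complementation signal reports receptor beta-arrestin coupling in cells; 0% = agonist plus DMSO wells and 100% = wells without agonist.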 The conditions noted are these: EBI2 beta-arrestin recruitment, 7a,25-OHC stimulated, at 5 µM, stronger effect = higher value. Background: Activated receptors often draw arrestin, which recruitment assays turn into a signal.
G-protein coupled receptor 183 (Homo sapiens), sequence (P32249 whole entry, looked up, the tested form may be a part): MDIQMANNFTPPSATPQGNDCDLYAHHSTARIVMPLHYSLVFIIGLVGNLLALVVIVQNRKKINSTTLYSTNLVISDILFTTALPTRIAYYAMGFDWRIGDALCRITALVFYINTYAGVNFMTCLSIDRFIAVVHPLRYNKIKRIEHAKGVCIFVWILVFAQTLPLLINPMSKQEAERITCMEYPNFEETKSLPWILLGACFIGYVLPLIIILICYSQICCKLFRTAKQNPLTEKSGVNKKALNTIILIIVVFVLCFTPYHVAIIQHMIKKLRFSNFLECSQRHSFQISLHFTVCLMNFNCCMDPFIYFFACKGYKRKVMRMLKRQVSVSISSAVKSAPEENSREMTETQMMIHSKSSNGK
A word on the inhibition: it is the relative decrease from the control value, in per cent. Regarding `CC1=C(C(=O)N(C(C)C)C(C)C)CC(CC(=O)NCC2CCCCC2)C(=O)N1Cc1ccccc1` (configuration not stated), the inhibition was 3.31% (inactive).
As for `CN(CC(=O)NC1CCN(Cc2ccccc2)CC1)S(=O)(=O)c1ccc(Cl)s1`, the inhibition is 1.99% (inactive).
As to `N#C/C(=C\c1ccccc1)c1n[nH]c(Cn2cncn2)n1`, the inhibition was -5.28% (inactive).
As for `CC(C)Cn1c(N2CCN(C(=O)/C=C/c3ccccc3)CC2)nc2ccccc21`, the inhibition was 59.1% (active).
Regarding `CC(=O)c1nn(-c2ccc(C)cc2)cc1C(=O)c1cccc(Br)c1`, the inhibition was 46.1% (active).
For `COCCCN(C(=O)Cn1ncc2c(=O)oc3ccc(C)cc3c21)C(C)c1ccncc1` (configuration not stated), the inhibition is -3.25% (inactive).
Consider `COc1ccc(N(CC(=O)NCCSCc2cccc(Cl)c2)S(C)(=O)=O)cc1`, for which the inhibition was -2.19% (inactive).
Then `CC(C)NC(=O)NNc1c(Cl)cncc1Cl`, with 1.07% (inactive); and `O=C(CSc1ccccc1)Nc1cc(Cl)ccc1Oc1ccccc1`, with 63.2% (active); and `CCC(C(=O)NC1CCCCC1)N(C(=O)c1snc(C(N)=O)c1N)c1ccc(OC)cc1OC` (configuration not stated), with 8.28% (inactive).
In the case of `O=C(Nc1ccc(S(=O)(=O)N2CCCCC2)cc1)C1CCN(C(=O)c2ccc(F)cc2)CC1`, the inhibition was 17% (inactive).
As for `Cc1cccc(-c2nc(CS(=O)CC(=O)NC(C)CCc3ccccc3)c(C)o2)c1` (configuration not stated), the inhibition was 0.721% (inactive).
As to `COc1ccccc1CNC(=O)C1CCN(C(=O)[C@@H]2Cc3ccccc3CN2)CC1`, the inhibition is -0.14% (inactive).
Consider `OCCC#Cc1ccc(N2C(c3ccsc3)=Cc3ccc(F)cc3C2c2c[nH]c3ccccc23)cc1` (configuration not stated), for which the inhibition was 10.6% (inactive).
For `CCC1SC(CC)C(=O)N(CC(=O)NC2CCCCC2)C1=O` (configuration not stated), the inhibition is -0.813% (inactive).
The figure for `O=C(c1cc2ccccc2o1)N1CCN(Cc2ccccc2)CC1` is 65.2% (active).
Consider `CCOP(=O)(OCC)C(Cc1ccccc1)N=C(c1ccccc1)c1ccccc1` (configuration not stated), for which the inhibition is 23.7% (inactive).
In the case of `Cc1nnnn1/C(=C\c1ccccc1)C(=O)OCC(=O)N1CC2(C)CC1CC(C)(C)C2` (configuration not stated), the inhibition was 31.6% (inactive).
With `CC(NC(=S)NC1CCCCC1)C(c1ccccc1)N1CCOCC1` (configuration not stated), the inhibition was -1.91% (inactive).
For `Cc1cccc(NC(=O)CN2CCN(CC(=O)NCC3(N4CCCCC4)CCCCC3)CC2)c1C`, the inhibition was -3.14% (inactive).
As to `O=C(Nc1cc2c3c(c1)CC(=O)N3CCC2)c1ccccc1F`, the inhibition was -3.38% (inactive).
In the case of `O=C(NCC(O)c1ccc([N+](=O)[O-])cc1)C1CCCCC1` (configuration not stated), the inhibition is 19.3% (inactive).
In the case of `COc1ccc(C(C#N)=C2C=CC(=NO)c3ccccc32)cc1`, the inhibition was 17.2% (inactive).
As for `CCCCN1CC(CO)Oc2cccc(F)c2S1(=O)=O` (configuration not stated), the inhibition was -9.52% (inactive).
Take `CC1(c2nnc(Cc3ccccc3)o2)CC(c2ccccc2F)=NO1` (configuration not stated): the inhibition was -4.25% (inactive).
Then `O=C(O)C1=C(C(=O)O)C2CCC1C2`, with 6.95% (inactive); and `CCOC(=O)C(C)Oc1cccc2c(=O)n(CC(=O)N3CCc4ccccc43)ccc12` (configuration not stated), with 11.2% (inactive); and `CCn1c(=S)sc2c(=O)n(CC(=O)Nc3ccc(OC)cc3)c(C)nc21`, with 1.99% (inactive).
The figure for `CC(C)CN1C(=O)CN(S(C)(=O)=O)CC1(C)C(=O)NCc1ccccc1` (configuration not stated) is -1.75% (inactive); for `CC(=O)Nc1ccc(N2C(=O)CCC2=O)cc1C` it is 4.9% (inactive).
Consider `COc1ccccc1C(=O)N1C(CC(=O)Nc2ccccc2C)C(=O)NC2CCCCC21` (configuration not stated), for which the inhibition was 3.5% (inactive).
For the compound `Cc1cccn2c(=O)c3cc(C(=O)NC4CCCCC4)sc3nc12`, the inhibition is 8.11% (inactive).
Regarding `O=C(NCc1ccccc1)C1CCCN(S(=O)(=O)c2cccs2)C1` (configuration not stated), the inhibition was -3.94% (inactive).
Regarding `COc1ccccc1CNC(=O)C1Cc2ccccc2C(=O)O1` (configuration not stated), the inhibition was -4.46% (inactive).
Regarding `COc1ccc(/C=N/N=C/c2c[nH]c(=O)c(C#N)c2Nc2ccccc2)cc1`, the inhibition is 90.2% (active).
Then `CCCCCN1CC(O)=C(c2nc(-c3ccc(Cl)cc3)cs2)C1=N`, with -3.67% (inactive); and `COC(=O)C1CCN(C(=O)NC2CC(=O)N(c3ccc4c(c3)OCCO4)C2)CC1` (configuration not stated), with 8.78% (inactive).
The figure for `N#Cc1ccc(C(c2nnnn2CCc2ccccc2)N2CCCCCC2)cc1` (configuration not stated) is 50.2% (active); for `CC1Oc2ccccc2N(Cc2cccnc2)C1=O` (configuration not stated) it is 2.36% (inactive); for `CC(C)Oc1ccc(C(=O)NC(C)(C)CO)cc1` it is -14.5% (inactive).
For the compound `CCN(Cc1ccncc1)C(=O)c1cccc(S(=O)(=O)N2CCOCC2)c1`, the inhibition was -5.08% (inactive).
Regarding `CCOC(=O)[C@]12CCCC=C1N(CCC1=CCCCC1)C(=O)[C@H](CC(=O)N1CCCCC1)C2`, the inhibition is 8.47% (inactive).
The figure for `COc1cccc(-c2cc(C(=O)N3CCN(c4ccccc4OC)CC3)no2)c1` is 56.8% (active).
For the compound `Cn1c(CC2Sc3ccccc3NC2=O)nnc1SCC(=O)c1ccc(Cl)cc1` (configuration not stated), the inhibition is 3.76% (inactive).
Regarding `O=C(CN1CCN(S(=O)(=O)c2ccc(Cl)s2)CC1)NCc1ccc(Cl)cc1`, the inhibition is 15.5% (inactive).
The figure for `N#Cc1ccc(C2=CC(=O)C[C@H](c3ccc(Cl)cc3)C2)cc1` is 80.3% (active).
With `CN(CC(=O)Nc1ccc(Cl)cc1)C(=O)CNC(=O)c1ccc2ccccc2c1`, the inhibition is 2.02% (inactive).
Consider `CCN(CC)S(=O)(=O)c1ccc(Cl)c(C(=O)NC(C)C(c2cccs2)N2CCCC2)c1` (configuration not stated), for which the inhibition is -5.7% (inactive).
As for `FC(F)(F)Oc1ccccc1C(c1nnnn1C1CCCCC1)N1CCN(C/C=C/c2ccccc2)CC1` (configuration not stated), the inhibition is 70.3% (active).
Regarding `CCNC(=O)NC(=O)C(C)OC(=O)c1cc(S(=O)(=O)N2CCCCCC2)ccc1OC` (configuration not stated), the inhibition is -0.223% (inactive).
For the compound `CC(NC(=O)C1CCCN(S(=O)(=O)c2ccc(-n3cnnn3)cc2)C1)c1ccc(F)cc1` (configuration not stated), the inhibition was -4.68% (inactive).
Then `COc1cccc(-c2ccc(SCC(=O)N3CCN(c4ccccc4)CC3)nn2)c1`, with 11.8% (inactive); and `COCCCNc1ccn2nc(-c3ccc(CC(C)C)cc3)cc2n1`, with 36.9% (inactive); and `O=C(NNC(=S)Nc1ccc(F)cc1)[C@H]1C[C@@H]1c1ccccc1`, with -13.1% (inactive).
For the compound `Cc1ccc(OCCNC(=O)CCNS(=O)(=O)c2ccc(Br)cc2)cc1`, the inhibition was 45.9% (active).
As to `Cc1nc(-c2ccc(Cl)cc2)sc1C(=O)CBr`, the inhibition was 10.7% (inactive).
As for `O=C(NCc1ccc(Cl)cc1)c1cc(=O)nc2sc(-c3ccccc3)nn12`, the inhibition is 49.6% (active).
Consider `COc1ccc(-c2cc(C3CCN(c4ncccc4[N+](=O)[O-])CC3)[nH]n2)cc1`, for which the inhibition is 37.5% (active).
In the case of `COc1ccc(Sc2ccc(NC(=O)c3cccc(Cl)c3)cc2C#N)cc1`, the inhibition was 19.1% (inactive).
Take `O=C(Nc1ccc(S(=O)(=O)N2CCCCC2)cc1)C1CC(=O)N(c2ccc(F)cc2)C1` (configuration not stated): the inhibition is 45.7% (active).
For `COc1ccc([C@H]2CC(=O)C=C(c3ccc(OC(F)(F)F)cc3)C2)cc1OC`, the inhibition was 31% (inactive).
With `[O-][n+]1onc2c1CCc1[nH]c(-c3ccccc3)nc1-2`, the inhibition is 3.97% (inactive).
As to `Cc1c(C)c2ccc(OCC(=O)N3CCN(c4cccc(Cl)c4)CC3)cc2oc1=O`, the inhibition was 11.5% (inactive).
Regarding `Cc1c(Br)ccc(NC(=O)COc2ccccc2C(N)=O)c1C`, the inhibition was -2.44% (inactive).
`Cc1ccc(-n2nc(-c3ccco3)cc2C(=O)NCc2cccnc2)cc1`: the inhibition is 7.84% (inactive).
On to `CCS(=O)(=O)N1CCN(C(=O)c2cccs2)CC1`, for which the inhibition is -10.3% (inactive).
The figure for `Cc1cccc2cc3c(N)c(C(=O)N4CCCc5ccccc54)sc3nc12` is 76.1% (active); for `CCc1ccccc1NC(=O)NCCN1CCCCC1` it is 4.39% (inactive); for `COc1ccc(-c2nc(N)ncc2-c2ccc(Cl)cc2)c(O)c1` it is 88.2% (active).
On to `Cc1[nH]c(=O)c(C(=O)/C=C/c2ccccc2)c2c1CCCC2`, for which the inhibition was -9.45% (inactive).
Then `C/C(=N/NC(=O)c1ccc(Br)o1)c1ccc(C)o1`, with -2.5% (inactive).
`O=C(Nc1cccc(S(=O)(=O)NC2=NCCC2)c1)C1CCCCC1`: the inhibition was -4.45% (inactive).
The figure for `O=C(Nc1ccc2c(c1)CCC2)c1cccc(S(=O)(=O)N2CCN(c3ccc(F)cc3)CC2)c1` is -5.81% (inactive).
Regarding `CCCNC(=O)C1(C)CCN(C(=O)c2ccc(F)cc2Cl)C1` (configuration not stated), the inhibition was -4.71% (inactive).
Regarding `Cc1cccc(OCCC(=O)OCc2csc(CC(=O)Nc3ccccc3C)n2)c1`, the inhibition is -1.51% (inactive).
The figure for `CC(C)C(c1nnnn1C1CCCC1)N1CCN(c2ccccc2F)CC1` (configuration not stated) is 11.7% (inactive); for `O=C(NCc1ccc(Cl)cc1)C1CCN(S(=O)(=O)c2cccs2)CC1` it is 53% (active); for `O=C(Nc1ncc2c(n1)-c1ccccc1OC2)c1ccc(Cl)cc1` it is 9.5% (inactive).
Regarding `CC(C)c1cc(Cn2c3ccccc3c(=O)n2C(C)Cn2cc(C3CC3)nn2)on1` (configuration not stated), the inhibition was -7.98% (inactive).
For the compound `O=C(NNc1c2ccccc2nc2ccccc12)c1cc2ccccc2cc1O`, the inhibition was 44.6% (active).
For `CCOC(=O)/C(=N\Nc1ccccc1Cl)N(C)C1CCS(=O)(=O)C1` (configuration not stated), the inhibition was 1.11% (inactive).
The figure for `Cc1ccc(C)c(NC(=O)CN(C)C(=O)COc2ccc3ccccc3c2)c1` is 27.2% (inactive).
In the case of `O=C(c1ccc(OC2CCN(C(=O)c3cccnc3)CC2)cc1)N1CCCCCC1`, the inhibition was -4.37% (inactive).
As to `c1ccc(CN2CCC(N=C3NN=C(c4ccc5c(c4)OCCO5)CS3)CC2)cc1`, the inhibition was 6.66% (inactive).
The figure for `Fc1ccccc1/C=N/Nc1cc(N2CCCCC2)ncn1` is 53.8% (active); for `COc1ccc(S(=O)(=O)N(C)C[C@H]2Oc3c(NC(=O)Nc4ccc5c(c4)OCO5)cccc3C(=O)N([C@H](C)CO)C[C@@H]2C)cc1` it is 5.07% (inactive).
Regarding `O=C1/C(=C\c2ccc(O)cc2)CCC1CNc1ccc(Cl)cc1` (configuration not stated), the inhibition is 20.4% (inactive).
